The values below come from PubChem BioAssay (NCATS).

Structures are written as SMILES. A number with no mark means an inactive call. Inconclusive results are not listed. The source made the active and inactive calls. Unless noted, calls follow the shape of the dose curve; as a rule, active = well fitted curve in the direction sought with a large enough effect; inconclusive = small, poorly fitted or top-dose-only effect, or another doubt; inactive = no such curve, though single readings can be large; an effect the other way counts as inactive or inconclusive. Where only a bound is given, the exact number is not on record here.

A short description of assay [1]: AP1 Signaling Pathway (AID 357; active = well fitted curve in either direction with a large enough effect, not every such curve was filed as active;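 also: ME-180 reporter cells stimulated with EGF at its EC50 level; % is scaled to controls: 0 for no effect and ±100 for the full control effect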). The following applies: ME-180 AP-1-bla reporter, EGF-induced, beta-lactamase ratio, 5 h; at 7.69 µM (top of the series) unless noted. A digest of the protocol:
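Cells are seeded overnight, exposed to compound titrations and an EC50 level of EGF for 5 hours at 37 °C, then loaded with CCF4 dye for 2.5 hours. Beta-lactamase activity under the AP-1 element is read as a blue/green ratio.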

A short description of assay [2]: NFAT Signaling Pathway (AID 444; active = well fitted curve in either direction with a large enough effect, not every such curve was filed as active;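 also: carbachol stimulus at about its EC50 of 1 µM final; % is scaled to controls: 0 for no effect and ±100 for the full control effect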). The following applies: Jurkat NFAT-bla M1, carbachol, beta-lactamase ratio, 5 h; at 7.69 µM (top of the series) unless noted. A digest of the protocol: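 Read-out: CCF4 FRET ratio (460 nm/530 nm) after 1 h RT dye loading, used for %activity and AC50 from titration series. Cells: Jurkat NFAT-β-lactamase/M1 line, treated with compound plus 1 uM carbachol for 5 h, 37 °C.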

A short description of assay [3]: Stat Signaling Pathway (AID 446; active = well fitted curve in either direction with a large enough effect, not every such curve was filed as active;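 also: ME-180 cervical cancer cells given 40 pM IL-6 alongside compound; SIE-controlled beta-lactamase reporter measured as 460/530 nm FRET emission ratio; % is scaled to controls: 0 for no effect and ±100 for the full control effect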). A digest of the protocol: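 Overnight-plated ME-180 cells bearing a STAT Inducible Element beta-lactamase reporter; 5 h co-exposure to compound and 40 pM IL-6; values normalized to 300 pM IL-6 and 125 nM JAK inhibitor controls.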
The target in assay [4] is Glucocorticoid receptor (Homo sapiens) (UniProt P04150). In words: GR-GFP Redistribution (AID 450;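 active = compounds whose dose series gives a full or clear partial fitted curve of increased nuclear translocation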; also: potency is read from the fitted curve at half-maximal effect). Conditions: U2OS GR-GFP nuclear translocation, laser cytometry, 2 h.
Glucocorticoid receptor (Homo sapiens), sequence (P04150 whole entry, looked up): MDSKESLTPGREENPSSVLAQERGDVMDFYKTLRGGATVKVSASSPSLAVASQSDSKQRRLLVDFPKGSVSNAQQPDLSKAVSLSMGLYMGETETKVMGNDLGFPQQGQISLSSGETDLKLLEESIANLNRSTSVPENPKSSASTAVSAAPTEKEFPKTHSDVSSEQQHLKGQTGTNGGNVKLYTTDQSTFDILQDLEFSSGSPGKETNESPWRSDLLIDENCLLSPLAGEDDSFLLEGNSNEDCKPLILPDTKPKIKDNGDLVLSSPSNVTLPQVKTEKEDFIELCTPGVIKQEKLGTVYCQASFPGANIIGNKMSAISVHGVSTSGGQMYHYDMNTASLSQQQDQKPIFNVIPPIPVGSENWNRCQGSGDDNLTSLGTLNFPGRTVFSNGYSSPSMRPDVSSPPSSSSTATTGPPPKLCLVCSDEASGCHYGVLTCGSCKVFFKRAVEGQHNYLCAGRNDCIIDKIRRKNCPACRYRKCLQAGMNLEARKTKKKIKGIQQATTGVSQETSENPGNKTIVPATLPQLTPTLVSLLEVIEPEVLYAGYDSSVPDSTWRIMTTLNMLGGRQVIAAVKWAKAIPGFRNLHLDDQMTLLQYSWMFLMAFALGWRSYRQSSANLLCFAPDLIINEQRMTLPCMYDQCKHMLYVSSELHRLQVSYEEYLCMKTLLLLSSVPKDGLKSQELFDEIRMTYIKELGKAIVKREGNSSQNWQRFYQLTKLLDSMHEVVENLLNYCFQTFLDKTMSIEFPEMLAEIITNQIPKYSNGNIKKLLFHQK
Assay [5] has the same target. Kind of assay: GR-EFC Redistribution (AID 451; calls by dose curve; also: potency is read from the fitted curve at half-maximal effect). The following applies: CHO-K1 GR-EFC translocation, beta-gal luminescence, 2 h. The method, boiled down:
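Translocation of GR-ED fusion to nuclear EA restores b-gal, read by luminescence after 1 h room-temperature detection. Engineered CHO-K1 biosensor cells, 1,000/well, exposed 2 h at 37 C to titrations up to 46 uM final.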

Assay [6] addresses Mitogen-activated protein kinase 10 (Mus musculus) (UniProt Q61831). Kind of assay: JNK3 AlphaScreen Assay (AID 530; active = well fitted curve in either direction with a large enough effect, not every such curve was filed as active;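 also: kinase came from lysate of stimulated human HepG2 cells; signal reports phosphorylation of biotinylated GST-cJun 1-79 at Ser73 with 10 µM ATP; % is scaled to controls: 0 for no effect and ±100 for the full control effect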). The method, boiled down: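 qHTS titrations with 15 min compound pre-incubation before adding ATP (10 uM final). Read-out: AlphaScreen of Ser73-phosphorylated biotin-GST-cJun using HepG2 lysate JNK3 activated by IL-1β and TNFα.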
Assay [7] deals with 3',5'-cyclic-AMP phosphodiesterase 4B (Homo sapiens) (UniProt Q07343). Kind of assay: qHTS Assay for Inhibitors of PDE-IV (AID 607; active = well fitted activation curve with a large enough effect in the main read-out, with a control signal flat, not every such curve was filed as active; also: % of control where 0% means no effect). The method, boiled down:
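Live HEK293 cells with a modified cyclic nucleotide-gated (CNG) channel report intracellular cAMP via membrane-potential dye fluorescence (ex 535/em 590 nm). Endogenous PDE-IV was targeted. Compounds were tested at up to 22.9 uM final; RO 20-1724 100 uM served as control.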

Assay [8] deals with Dual specificity protein kinase CLK4 (Homo sapiens) (UniProt Q9HAZ1). In words: qHTS Assay for Inhibitors of CDC-like Kinase 4 (Kinase-Glo Assay) (AID 1770). Also: nearly all actives have a fitted effect of over 65% in size. Also: potency is read from the fitted curve at half-maximal effect. A digest of the protocol: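 Inhibition was judged from remaining ATP, measured by Ultra-Glo luciferase bioluminescence after Clk4 (25 nM) had acted on RS peptide at 1 uM ATP for 4.5 hours, room temperature.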
Dual specificity protein kinase CLK4 (Homo sapiens), sequence (Q9HAZ1 whole entry, looked up): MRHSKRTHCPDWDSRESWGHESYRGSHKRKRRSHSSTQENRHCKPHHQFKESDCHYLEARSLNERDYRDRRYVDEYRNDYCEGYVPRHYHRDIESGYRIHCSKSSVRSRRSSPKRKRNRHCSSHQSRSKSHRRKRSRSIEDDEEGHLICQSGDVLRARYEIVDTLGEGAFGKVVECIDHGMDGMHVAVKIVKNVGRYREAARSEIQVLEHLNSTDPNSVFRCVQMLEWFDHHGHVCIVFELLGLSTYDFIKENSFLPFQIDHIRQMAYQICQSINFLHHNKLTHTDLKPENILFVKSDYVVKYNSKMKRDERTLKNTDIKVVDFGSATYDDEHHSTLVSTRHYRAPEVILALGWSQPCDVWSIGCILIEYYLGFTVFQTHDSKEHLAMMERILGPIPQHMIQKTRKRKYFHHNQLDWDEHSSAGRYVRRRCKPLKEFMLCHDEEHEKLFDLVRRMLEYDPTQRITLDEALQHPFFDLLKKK
Assay [9] has the same target. Kind of assay: qHTS Assay for Inhibitors of CDC-like Kinase 4 (ADP-Glo Assay) (AID 1771). Also: nearly all actives have a fitted effect of over 70% in size. Also: potency is read from the fitted curve at half-maximal effect. A digest of the protocol:
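ADP production was read by ADP-Glo luminescence after residual ATP depletion, following 1 h room-temperature reaction of 25 nM Clk4, 1 uM ATP and 100 uM RS peptide with MgCl2, EGTA, DTT and Triton X-100.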

Assay [10] has the same target. Kind of assay: qHTS Assay for Inhibitors of CDC-like Kinase 4 (ADP-FP Assay) (AID 1795). Also: nearly all actives have a fitted effect of over 60% in size. Also: potency is read from the fitted curve at half-maximal effect. The method, boiled down: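 Inhibition of ADP formation by 6.25 nM Clk4 is measured using 1 uM ATP and 100 uM RS repeat peptide over one hour. Produced ADP displaces a fluorescent tracer from antibody, lowering polarization.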
Assay [11] addresses Ubiquitin carboxyl-terminal hydrolase 1 (Homo sapiens) (UniProt O94782). Kind of assay: Inhibitors of USP1/UAF1: Pilot qHTS (AID 504865). Also: nearly all actives have a fitted effect of over 35% in size. Also: potency is read from the fitted curve at half-maximal effect. The method, boiled down:
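Kinetic fluorescence assay: 1nM USP1/UAF1, 15 min compound preincubation, then 150nM Ub-Rho; 480/540 nm.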

The target of assay [12] is Cytochrome P450 1A2 (Homo sapiens) (UniProt P05177). Kind of assay: p450-cyp1a2 (AID 410; calls by dose curve; also: potency is read from the fitted curve at half-maximal effect). The method, boiled down: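 Luminescent demethylation readout: Luciferin-ME (100uM, equal to Km) turned over by 20nM CYP1A2 for 60 min at room temperature after NADPH regeneration addition, following 10 min compound preincubation. Normalization used 57 uM furafylline as full inhibition.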
Cytochrome P450 1A2 (Homo sapiens), sequence (P05177 whole entry, looked up): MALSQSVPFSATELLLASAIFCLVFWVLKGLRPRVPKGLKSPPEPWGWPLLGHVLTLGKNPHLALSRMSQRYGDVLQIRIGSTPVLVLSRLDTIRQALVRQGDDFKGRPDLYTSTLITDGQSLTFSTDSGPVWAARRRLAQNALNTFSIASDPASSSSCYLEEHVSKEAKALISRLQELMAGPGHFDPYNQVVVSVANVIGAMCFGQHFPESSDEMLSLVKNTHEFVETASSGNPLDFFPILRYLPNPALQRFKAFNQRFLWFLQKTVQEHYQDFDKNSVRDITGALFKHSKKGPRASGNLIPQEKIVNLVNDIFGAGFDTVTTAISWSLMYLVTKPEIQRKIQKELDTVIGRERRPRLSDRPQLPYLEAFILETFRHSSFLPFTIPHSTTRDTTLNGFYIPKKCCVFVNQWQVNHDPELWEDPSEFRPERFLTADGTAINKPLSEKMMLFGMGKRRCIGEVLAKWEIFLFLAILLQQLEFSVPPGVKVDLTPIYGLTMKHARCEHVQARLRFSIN

The target in assay [13] is Lysosomal acid glucosylceramidase (Homo sapiens) (UniProt P04062). Kind of assay: Glucocerebrosidase-p2 (AID 348; in the data active = potency below about 10 µM; also: potency is read from the fitted curve at half-maximal effect). Conditions: purified GBA, blue fluorogenic substrate, 40 min. A digest of the protocol: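 Normal human glucocerebrosidase (0.2 nM) with blue fluorogenic substrate (80 uM final) in citrate/phosphate pH 5.9 with 10mM sodium taurocholate, 0.01% tween-20; 40 min RT, NaOH/glycine stop; fluorescence Ex 365/Em 440; AC50 from a titration from 0.6 nM upwards.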
Lysosomal acid glucosylceramidase (Homo sapiens), sequence (P04062 whole entry, looked up): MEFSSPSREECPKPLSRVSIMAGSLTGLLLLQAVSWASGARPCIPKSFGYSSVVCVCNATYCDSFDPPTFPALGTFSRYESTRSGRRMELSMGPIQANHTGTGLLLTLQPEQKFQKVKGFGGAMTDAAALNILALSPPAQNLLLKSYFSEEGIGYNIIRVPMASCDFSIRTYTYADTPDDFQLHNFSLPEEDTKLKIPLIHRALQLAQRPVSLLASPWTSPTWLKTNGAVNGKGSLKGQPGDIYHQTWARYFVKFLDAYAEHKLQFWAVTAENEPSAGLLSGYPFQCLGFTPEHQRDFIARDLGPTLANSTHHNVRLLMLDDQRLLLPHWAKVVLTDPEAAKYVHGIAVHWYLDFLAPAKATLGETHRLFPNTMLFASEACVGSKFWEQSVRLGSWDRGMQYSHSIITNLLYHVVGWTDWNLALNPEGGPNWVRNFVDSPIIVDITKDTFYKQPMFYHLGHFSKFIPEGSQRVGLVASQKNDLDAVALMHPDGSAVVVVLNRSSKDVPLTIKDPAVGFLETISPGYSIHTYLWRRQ

Assay [14] addresses Cytochrome P450 3A4 (Homo sapiens) (UniProt P08684). In words: qHTS Assay for Inhibitors and Substrates of Cytochrome P450 3A4 (AID 884). Also: potency is read from the fitted curve at half-maximal effect; nearly all actives have a fitted effect of over 50% in size. The method, boiled down:
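Luminescent readout of luciferin produced by CYP3A4 (20 nM) dealkylation of Luciferin-PPXE, 25 uM (its KM). NADPH-driven reaction ran 60 min at RT after 10 min compound preincubation; data scaled to 57 uM ketoconazole as 100% inhibition.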

Assay [15] in a line: qHTS Assay for Identification of Small Molecule Agonists for Hypoxia Response Element Signaling Pathway (AID 914; active = well fitted activation curve with a large enough effect in the signal ratio, with a control signal flat, not every such curve was filed as active; the % refers to the signal ratio; also: % of control where 0% means no effect). The following applies: ME-180 (cervical carcinoma) HRE-bla reporter, beta-lactamase ratio, CoCl2, 17 h; activation: active compounds read high. A digest of the protocol:
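HRE-bla ME-180 cells, overnight plating in Opti-MEM with 0.5% dialyzed FBS; cpd titration + EC50 CoCl2, 17 h, 37 degrees Celsius; CCF4 2.5 h RT; 460/530 nm ratio; AC50.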

Assay [16] deals with Cytochrome P450 3A4 (Homo sapiens) (UniProt P08684). In words: qHTS Assay for Activators of Cytochrome P450 3A4 (AID 885). Also: nearly all actives have a fitted effect of over 65% in size. A digest of the protocol: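 Using 20nM recombinant human CYP3A4 in potassium phosphate (200mM), substrate Luciferin-PPXE at 25uM, luminescent luciferin detection followed a 60-min RT NADPH reaction; data scaled to 57 uM ketoconazole.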
Cytochrome P450 3A4 (Homo sapiens), sequence (P08684 whole entry, looked up): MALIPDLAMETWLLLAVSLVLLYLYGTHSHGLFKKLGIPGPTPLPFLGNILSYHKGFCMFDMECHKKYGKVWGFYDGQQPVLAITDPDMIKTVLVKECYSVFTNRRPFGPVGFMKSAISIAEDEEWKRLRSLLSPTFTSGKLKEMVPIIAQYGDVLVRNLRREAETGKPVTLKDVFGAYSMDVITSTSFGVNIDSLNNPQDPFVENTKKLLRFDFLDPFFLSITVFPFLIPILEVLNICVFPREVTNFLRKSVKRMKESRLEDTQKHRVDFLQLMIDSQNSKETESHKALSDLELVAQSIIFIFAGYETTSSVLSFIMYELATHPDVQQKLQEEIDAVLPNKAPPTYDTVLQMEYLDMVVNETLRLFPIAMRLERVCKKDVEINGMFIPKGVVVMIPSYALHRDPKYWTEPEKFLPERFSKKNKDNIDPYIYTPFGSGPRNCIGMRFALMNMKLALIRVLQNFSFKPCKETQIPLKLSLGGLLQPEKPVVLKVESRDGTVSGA
For assay [17], the target named is Cytochrome P450 2C19 (Homo sapiens) (UniProt P33261). In words: qHTS Assay for Inhibitors and Substrates of Cytochrome P450 2C19 (AID 899). Also: potency is read from the fitted curve at half-maximal effect; nearly all actives have a fitted effect of over 60% in size. The method, boiled down:
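Reactions contain 5nM enzyme, 10uM Luciferin-H EGE (KM) and 50mM KPO4; compound preincubates 10 min at 37C, NADPH regeneration starts turnover for 60 min. Luminescence after detection reagent gives activity.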

Ubiquitin carboxyl-terminal hydrolase 1 (Homo sapiens), sequence (O94782 whole entry, looked up): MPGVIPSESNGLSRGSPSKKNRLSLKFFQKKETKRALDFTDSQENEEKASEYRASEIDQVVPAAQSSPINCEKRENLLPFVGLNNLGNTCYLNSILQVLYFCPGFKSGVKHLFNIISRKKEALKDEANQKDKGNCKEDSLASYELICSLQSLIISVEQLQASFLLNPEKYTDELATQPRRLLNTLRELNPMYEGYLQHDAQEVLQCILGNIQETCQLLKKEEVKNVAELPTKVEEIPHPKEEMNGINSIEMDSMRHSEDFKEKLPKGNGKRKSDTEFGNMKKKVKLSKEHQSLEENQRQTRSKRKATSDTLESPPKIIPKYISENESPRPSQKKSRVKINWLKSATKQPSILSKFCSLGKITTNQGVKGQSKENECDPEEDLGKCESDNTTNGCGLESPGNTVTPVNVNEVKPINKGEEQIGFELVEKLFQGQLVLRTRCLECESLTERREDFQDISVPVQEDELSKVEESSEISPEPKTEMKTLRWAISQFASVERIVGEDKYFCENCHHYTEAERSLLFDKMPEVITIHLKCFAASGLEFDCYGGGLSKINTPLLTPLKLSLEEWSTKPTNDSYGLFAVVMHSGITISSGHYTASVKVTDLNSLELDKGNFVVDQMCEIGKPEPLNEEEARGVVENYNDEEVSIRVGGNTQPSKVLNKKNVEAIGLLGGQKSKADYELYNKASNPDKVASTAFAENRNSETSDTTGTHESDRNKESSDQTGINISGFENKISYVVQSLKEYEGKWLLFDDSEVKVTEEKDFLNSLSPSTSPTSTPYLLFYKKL
3',5'-cyclic-AMP phosphodiesterase 4B (Homo sapiens), sequence (Q07343 whole entry, looked up): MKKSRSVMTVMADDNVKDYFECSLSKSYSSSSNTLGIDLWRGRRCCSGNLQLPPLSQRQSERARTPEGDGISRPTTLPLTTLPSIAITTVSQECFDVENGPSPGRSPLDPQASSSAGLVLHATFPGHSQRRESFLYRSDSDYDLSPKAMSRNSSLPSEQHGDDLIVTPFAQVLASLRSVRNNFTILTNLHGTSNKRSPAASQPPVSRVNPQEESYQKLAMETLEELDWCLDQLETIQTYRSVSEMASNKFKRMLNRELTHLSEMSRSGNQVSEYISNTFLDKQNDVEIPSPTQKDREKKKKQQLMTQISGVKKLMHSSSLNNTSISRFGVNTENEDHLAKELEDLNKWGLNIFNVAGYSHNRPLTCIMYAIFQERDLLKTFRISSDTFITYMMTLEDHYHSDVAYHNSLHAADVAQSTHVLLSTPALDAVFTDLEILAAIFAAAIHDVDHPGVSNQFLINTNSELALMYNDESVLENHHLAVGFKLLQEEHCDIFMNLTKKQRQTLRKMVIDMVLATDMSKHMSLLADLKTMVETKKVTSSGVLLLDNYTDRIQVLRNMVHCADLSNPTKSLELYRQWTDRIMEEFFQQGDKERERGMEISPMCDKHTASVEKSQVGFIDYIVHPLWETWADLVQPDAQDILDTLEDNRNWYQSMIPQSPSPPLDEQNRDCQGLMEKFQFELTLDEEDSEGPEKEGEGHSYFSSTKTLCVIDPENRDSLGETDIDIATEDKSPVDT
Cytochrome P450 2C19 (Homo sapiens), sequence (P33261 whole entry, looked up): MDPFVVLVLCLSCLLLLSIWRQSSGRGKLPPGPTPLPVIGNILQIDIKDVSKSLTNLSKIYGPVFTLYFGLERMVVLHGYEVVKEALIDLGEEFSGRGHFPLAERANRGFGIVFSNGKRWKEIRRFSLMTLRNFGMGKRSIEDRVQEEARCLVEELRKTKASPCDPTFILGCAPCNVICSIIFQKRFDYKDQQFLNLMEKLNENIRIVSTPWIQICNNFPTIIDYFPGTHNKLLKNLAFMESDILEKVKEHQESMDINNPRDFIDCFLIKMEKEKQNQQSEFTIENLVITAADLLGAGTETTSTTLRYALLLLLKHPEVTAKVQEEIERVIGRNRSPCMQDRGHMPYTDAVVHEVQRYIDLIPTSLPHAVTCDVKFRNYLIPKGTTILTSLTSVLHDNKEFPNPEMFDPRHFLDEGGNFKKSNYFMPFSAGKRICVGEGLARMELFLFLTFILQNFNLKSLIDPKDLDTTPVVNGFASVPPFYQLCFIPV

For `CN(C)C(=O)c1ccc(-c2nc(N3CCOCC3)c3ccccc3n2)cc1`, the values for the activity change, negative = inhibition in assay [1] and in [2] were 0.443% and 21.6%, respectively. For the same compound, the compound was classed as inactive in assay [3]. In addition, the Potency in assay [4] and in assay [5] was above 46 µM each time. For the same compound, the Potency entry in assay [6], in assay [7], in assay [8], in assay [9], in assay [10] and in assay [11] was “inactive” in each case.

In the case of `CN(Cc1ccco1)c1nc(-c2cccnc2)nc2ccccc12`, the Potency in assay [12] was 0.316 µM (active); in [4], above 46 µM; in assay [5], above 46 µM; in [8] it was 15.8 µM (active); in [9], 14.1 µM (active); in assay [10] it was 12.6 µM (active). Besides, the activity change, negative = inhibition in assay [2] was -25.8%. For the same compound, the compound was classed as inactive in assay [3]. Besides, the Potency result in assay [6] and in assay [11] was “inactive” throughout.

As to `Cc1cnc(CNc2ncnc3ccc(-c4ccc(N(C)C)cc4)cc23)cn1`, the Potency in assay [13] is above 11.4 µM; in assay [12] it was 1 µM (active); in [4], above 46 µM; in assay [5], above 46 µM; in assay [8], 8.91 µM (active); in assay [9], 11.2 µM (active). Moreover, the activity change, negative = inhibition in [2] was 5.72%. For the same compound, the compound was classed as inactive in assay [3]. Further, the Potency entry in assay [7], in [10] and in assay [11] was “inactive” in each case.

Take `CN(C)c1ncc2nc(CCc3ccccc3)c(=O)n(CCc3ccccc3)c2n1`: the Potency in assay [13] was above 11.4 µM; in assay [12], 6.31 µM (active); in [4], above 9.22 µM; in assay [5], above 46 µM; in assay [14], 6.31 µM (active). For the same compound, the activity change, negative = inhibition is -11.1% in [1] and -22.4% in assay [2]. For the same compound, the activation in assay [15] is 21.3%. The Potency entry in assay [8], in [9], in assay [10] and in [11] was “inactive” each time.

Turning to `COc1cccc(-c2nc(NC3CC3)c3ccccc3n2)c1`, the Potency in assay [13] is 2.73 µM (active); in assay [4] it was above 46 µM; in assay [5] it was above 46 µM; in assay [8], 7.08 µM (active); in assay [9], 7.08 µM (active); in assay [10], 2.82 µM (active). For the same compound, the figures for the activity change, negative = inhibition in assay [1] and in [2] were -6.5% and 1.07%, respectively. In [6], the Potency result is “inactive”.

On to `CN(Cc1ccco1)c1nc(-c2ccccc2C(F)(F)F)nc2ccccc12`, for which the Potency in assay [13] is above 11.4 µM; in [12] it was 2 µM (active); in [4] it was above 46 µM; in assay [5], above 46 µM; in assay [17], 7.94 µM (active); in assay [8], 20 µM (active). Besides, the Potency in assay [9] and in assay [11] was 28.2 µM (active) throughout. For the same compound, in [1], the activity change, negative = inhibition is 23.8%. The compound was called inactive in [3] and in [16]. Moreover, the Potency entry in assay [6] and in assay [10] was “inactive” in each case.

Take `O=c1c(CCc2ccccc2)nc2cnc(Oc3ccccc3)nc2n1C1CC1`: the Potency in assay [13] was above 11.4 µM; in [12], 7.94 µM (active); in [4] it was above 9.22 µM; in assay [5], above 46 µM. Moreover, the figures for the activity change, negative = inhibition in [1] and in assay [2] were -15.6% and -5.31%, respectively. In [16], the outcome was inactive. Moreover, the Potency result in assay [8], in assay [9], in [10] and in assay [11] was “inactive” each time.

In the case of `COc1ccccc1-c1ccc2ncnc(N3CCOCC3)c2c1`, the Potency was above 11.4 µM in [13]; 0.631 µM (active) in assay [12]; above 46 µM in assay [4]; above 46 µM in [5]; 1.26 µM (active) in assay [17]; 11.2 µM (active) in [8]. Besides, the Potency in assay [9] was 12.6 µM (active); in [10] it was 11.2 µM (active). Also, the activity change, negative = inhibition in assay [2] is 18.9%. In addition, the compound was called inactive in assay [3] and in assay [16]. Further, the Potency result in [11] is “inactive”.

Consider `N#Cc1cccc(-c2nc(NCCN3CCOCC3)c3ccccc3n2)c1`, for which the Potency in assay [13] was above 11.4 µM; in assay [12] it was 1 µM (active); in [4], above 46 µM; in [5], above 46 µM; in assay [8] it was 11.2 µM (active); in assay [10] it was 7.94 µM (active). In addition, the activity change, negative = inhibition in [1] is -13%. Also, the compound was called inactive in assay [3] and in [16]. Besides, the Potency entry in assay [6], in [7] and in assay [11] was “inactive” throughout. Besides, the activation in assay [15] is -16.9%.
